# Activity calls are given as the source filed them. How the source made its calls: active means hit-call score of the fitted dose curve at least 0.9, where 1 is the maximum; inactive means score below 0.9.
# Assays:
# [1] = ATG_ISRE_CIS: Attagene CIS-FACTORIAL HepG2 Assay for human Interferon Regulatory Factor 1 (IRF1) binding to an Interferon-Stimulated Response Element (ISRE) (AID 2282948); settings: HepG2 ISRE cis-reporter (Attagene), mRNA transcription readout; actives raise or lower the signal
# In short: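 Read-out: fluorescent RT-PCR products resolved by capillary electrophoresis, reporting endogenous transcription factor activity via ISRE-driven reporter mRNA in transfected HepG2 cells dosed for 24 h; gain or loss fitted relative to DMSO.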
# [2] = ATG_M_32_CIS: Attagene CIS-FACTORIAL HepG2 Assay for M32 Transcription Factor (Internal Marker) (AID 2282949); settings: HepG2 Attagene cis-factorial M32 reporter, mRNA; actives raise or lower the signal;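 further: background control marker of the multiplexed CIS panel rather than a real target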
# In short: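 Transient MRTU transfection of HepG2; 24 h compound treatment; TriZol RNA, oligo(dT) RT, reporter PCR, 6-FAM primer extension, HpaI cut, CE. Gain/loss of signal vs DMSO.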
# [3] = ATG_M_06_CIS: Attagene CIS-FACTORIAL HepG2 Assay for M06 Transcription Factor (Internal Marker) (AID 2282950); settings: HepG2 Attagene CIS-FACTORIAL M06 internal marker reporter; actives raise or lower the signal
# In short: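 HepG2 cells transiently transfected with cis-regulated multiple reporter transcription units were exposed to chemical for 24 h; reporter mRNA was quantified by RT-PCR, 6-FAM primer labelling, HpaI digestion and capillary electrophoresis, fitted bidirectionally against DMSO.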
# [4] = molecular target: Hypoxia-inducible factor 1-alpha (Homo sapiens) (UniProt Q16665); test: ATG_HIF1a_CIS: Attagene CIS-FACTORIAL HepG2 Assay for human Hypoxia Inducible Factor 1 (HIF1A) (AID 2282951); settings: HepG2 Attagene cis-factorial HIF1a reporter transcription; actives raise or lower the signal
# In short: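 Activity is fitted in both directions relative to DMSO. Reporter transcripts are read by RT-PCR, fluorescent primer extension and capillary electrophoresis after 24 h chemical treatment. The cells are HepG2 carrying transiently transfected cis-element-driven reporter units responding to endogenous factors.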
# [5] = molecular target: Hepatocyte nuclear factor 6 (Homo sapiens) (UniProt Q9UBC0); test: ATG_HNF6_CIS: Attagene CIS-FACTORIAL HepG2 Assay for human Hepatocyte Nuclear Factor 6 (HNF6) (AID 2282952); settings: HepG2 Attagene cis-factorial HNF6 reporter transcription; actives raise or lower the signal
# In short: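 Endogenous transcription factor activity in human HepG2 liver cells was captured through cis-regulated reporter constructs. After 24 h treatment, reporter mRNA was measured by RT-PCR with capillary electrophoresis, and activity was fitted in both directions relative to DMSO.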
# [6] = ATG_MRE_CIS: Attagene CIS-FACTORIAL HepG2 Assay for human Metal Responsive Element (MRE) (AID 2282954); settings: HepG2 MRE cis-reporter transcription, Attagene multiplex; actives raise or lower the signal
# In short: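 RT-PCR/capillary electrophoresis readout of reporter mRNA, 24 h post-dosing, in HepG2 cells transfected with multiplexed cis-regulated reporter constructs. Gain or loss of signal fitted bidirectionally against DMSO baseline.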
# [7] = molecular target: Heat shock factor protein 1 (Homo sapiens) (UniProt Q00613); test: ATG_HSE_CIS: Attagene CIS-FACTORIAL HepG2 Assay for human Heat Shock Transcription Factor 1 (HSE) (AID 2282953); settings: HepG2 HSE cis-reporter, Attagene RNA transcription; actives raise or lower the signal
# In short: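 HepG2 cells transiently transfected with multiple reporter transcription units under cis-regulatory promoter control, measuring endogenous transcription factor activity. After 24 h chemical exposure, reporter mRNA quantified by RT-PCR, fluorescent labelling, HpaI digestion and capillary electrophoresis; bidirectional fit versus DMSO.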
# [8] = ATG_PBREM_CIS: Attagene CIS-FACTORIAL HepG2 Assay for human Phenobarbital-responsive Enhancer Module (PBREM) (AID 2282955); settings: HepG2 PBREM cis-reporter, Attagene multiplexed transcription; actives raise or lower the signal
# In short: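 Endogenous transcription factor activity was read from reporter transcripts in transiently transfected human HepG2 liver cells after 24 h dosing. RT-PCR products were fluorescently labelled, HpaI-cut and sized by capillary electrophoresis; activity fitted bidirectionally against DMSO baseline.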
# Sequence of Hypoxia-inducible factor 1-alpha (Homo sapiens) (Q16665 whole entry, looked up): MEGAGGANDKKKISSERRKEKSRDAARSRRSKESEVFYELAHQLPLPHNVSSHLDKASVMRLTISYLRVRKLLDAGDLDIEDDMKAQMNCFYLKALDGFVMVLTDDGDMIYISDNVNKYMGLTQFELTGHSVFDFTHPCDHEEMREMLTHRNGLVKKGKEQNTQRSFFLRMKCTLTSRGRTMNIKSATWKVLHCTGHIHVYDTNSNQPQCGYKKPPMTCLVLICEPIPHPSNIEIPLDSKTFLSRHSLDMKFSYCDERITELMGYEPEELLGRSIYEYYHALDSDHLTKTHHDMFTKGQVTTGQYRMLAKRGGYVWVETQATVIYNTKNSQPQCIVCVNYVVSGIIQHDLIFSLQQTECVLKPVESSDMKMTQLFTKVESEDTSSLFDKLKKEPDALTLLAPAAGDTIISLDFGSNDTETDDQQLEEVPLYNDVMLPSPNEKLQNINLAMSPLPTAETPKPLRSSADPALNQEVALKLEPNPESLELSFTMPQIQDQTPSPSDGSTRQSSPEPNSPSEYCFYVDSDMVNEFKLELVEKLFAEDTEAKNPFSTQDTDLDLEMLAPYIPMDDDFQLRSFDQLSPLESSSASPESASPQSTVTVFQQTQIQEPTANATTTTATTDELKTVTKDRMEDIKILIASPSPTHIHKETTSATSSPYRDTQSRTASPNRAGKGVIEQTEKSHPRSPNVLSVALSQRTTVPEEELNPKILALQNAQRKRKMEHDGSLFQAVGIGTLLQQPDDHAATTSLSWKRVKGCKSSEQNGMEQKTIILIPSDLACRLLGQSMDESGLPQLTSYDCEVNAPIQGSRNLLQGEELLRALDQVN
# Sequence of Hepatocyte nuclear factor 6 (Homo sapiens) (Q9UBC0 whole entry, looked up): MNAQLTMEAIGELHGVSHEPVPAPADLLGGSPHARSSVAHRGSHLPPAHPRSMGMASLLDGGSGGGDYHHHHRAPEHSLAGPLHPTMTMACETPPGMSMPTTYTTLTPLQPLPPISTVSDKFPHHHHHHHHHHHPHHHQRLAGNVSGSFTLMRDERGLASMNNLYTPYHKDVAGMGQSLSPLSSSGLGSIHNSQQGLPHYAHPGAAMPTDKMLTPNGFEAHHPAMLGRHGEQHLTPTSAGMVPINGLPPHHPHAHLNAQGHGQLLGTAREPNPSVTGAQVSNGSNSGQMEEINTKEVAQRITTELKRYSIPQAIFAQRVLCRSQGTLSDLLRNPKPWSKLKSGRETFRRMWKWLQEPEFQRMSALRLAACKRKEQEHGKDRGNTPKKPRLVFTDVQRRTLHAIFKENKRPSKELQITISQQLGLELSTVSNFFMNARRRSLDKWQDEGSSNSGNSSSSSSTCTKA
# Sequence of Heat shock factor protein 1 (Homo sapiens) (Q00613 whole entry, looked up): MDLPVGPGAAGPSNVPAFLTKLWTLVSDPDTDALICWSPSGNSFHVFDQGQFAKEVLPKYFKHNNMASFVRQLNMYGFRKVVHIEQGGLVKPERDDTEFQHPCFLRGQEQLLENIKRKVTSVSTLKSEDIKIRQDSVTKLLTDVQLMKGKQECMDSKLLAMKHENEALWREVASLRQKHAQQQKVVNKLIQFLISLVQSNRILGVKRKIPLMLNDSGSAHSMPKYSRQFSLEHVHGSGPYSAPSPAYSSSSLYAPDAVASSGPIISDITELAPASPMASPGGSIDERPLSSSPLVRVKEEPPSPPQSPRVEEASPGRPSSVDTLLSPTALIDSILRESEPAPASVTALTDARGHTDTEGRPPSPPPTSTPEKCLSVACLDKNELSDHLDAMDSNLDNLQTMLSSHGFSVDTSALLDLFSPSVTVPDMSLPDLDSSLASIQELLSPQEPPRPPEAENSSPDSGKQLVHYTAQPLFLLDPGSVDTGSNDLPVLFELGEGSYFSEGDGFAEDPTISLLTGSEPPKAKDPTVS
SMILES,outcome [1],outcome [2],outcome [3],outcome [4],outcome [5],outcome [6],outcome [7],outcome [8],AC50 [4],AC50 [5]
Cc1ccc(C(C)C)cc1O,inactive,inactive,inactive,inactive,inactive,inactive,–,–,–,–
COC(C)CCO (stereo not drawn),inactive,inactive,inactive,–,inactive,inactive,inactive,inactive,–,–
CC(C)[C@H]1CC[C@@H](C)CC1=O,inactive,inactive,inactive,–,inactive,inactive,inactive,–,–,–
CC(=O)O[C@H](CC(=O)[O-])C[N+](C)(C)C,inactive,inactive,–,–,inactive,inactive,inactive,–,–,–
CCCCCC(=O)OCCc1ccccc1,inactive,inactive,inactive,inactive,inactive,inactive,–,inactive,–,–
CN1[C@@H]2CC(OC(=O)[C@H](CO)c3ccccc3)C[C@H]1[C@@H]1O[C@@H]12 (stereo partly drawn),inactive,inactive,inactive,–,–,inactive,–,inactive,–,–
CCCCCC(CO)CCC (stereo not drawn),inactive,inactive,inactive,–,inactive,inactive,–,–,–,–
CCN(CC)CCOC(=O)c1ccc(N)cc1,inactive,inactive,–,–,inactive,inactive,inactive,–,–,–
CC(=O)[O][Al][O]C(C)=O,inactive,inactive,inactive,inactive,inactive,inactive,–,inactive,–,–
CC1(C)OC[C@@H]2O[C@@]3(C(=O)O)OC(C)(C)O[C@H]3[C@@H]2O1,inactive,inactive,inactive,inactive,inactive,inactive,–,inactive,–,–
CCCCCOC(=O)CCC,inactive,inactive,inactive,–,inactive,inactive,inactive,inactive,–,–
COc1ccc(NC(=O)CC(C)=O)cc1,inactive,inactive,inactive,–,inactive,inactive,inactive,inactive,–,–
CCN(CC)c1ccc(C(=C2C=CC(=[N+](CC)CC)C=C2)c2ccc(S(=O)(=O)O)cc2S(=O)(=O)[O-])cc1,inactive,inactive,inactive,–,inactive,inactive,inactive,–,–,–
OCCOc1cccc(OCCO)c1,inactive,inactive,–,inactive,inactive,inactive,–,inactive,–,–
Cc1ccc(C(=O)O)o1,inactive,inactive,inactive,–,inactive,inactive,inactive,inactive,–,–
O=CCCc1ccccc1,inactive,inactive,–,inactive,inactive,inactive,inactive,–,–,–
O=C(OCc1ccccc1)C(=O)OCc1ccccc1,inactive,inactive,inactive,inactive,inactive,inactive,–,inactive,–,–
CCCCC(CC)COC(=O)/C=C\C(=O)OCC(CC)CCCC (stereo not drawn),inactive,inactive,inactive,–,–,inactive,–,inactive,21.2 µM (active),171 µM (active)

# — PubChem BioAssay (EPA / NIEHS)
